8 molecules from PubChem BioAssay (Tox21) can be followed below.

Test [1] in a line: qHTS assay to identify small molecule antagonists of the peroxisome proliferator-activated receptor delta (PPARd) signaling pathway - cell viability counter screen (AID 743213). Also: nearly all actives have a fitted effect of over 50% in size. Also: potency is read from the fitted curve at half-maximal effect. An outline of the steps: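 Viability counter-screen, qHTS format: PPARd-bla HEK293H, L165041 300 nM final, 17 h compound exposure at 37 C, CellTiter-Glo luminescence after 30 min RT.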
On the technique in general: Quantitative high-throughput screening tests each substance at several concentrations.

Test [2] in a line: qHTS assay to identify small molecule agonists of the farnesoid-X-receptor (FXR) signaling pathway - cell viability counter screen (AID 743218). Also: nearly all actives have a fitted effect of over 45% in size. Also: potency is read from the fitted curve at half-maximal effect. The method in brief: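 Quantitative HTS counter screen measuring ATP-based viability via CellTiter-Glo luminescence in HEK 293T cells carrying a UAS-driven beta-lactamase reporter, after 16 h compound exposure at 37 C.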
Test [3] deals with Vitamin D3 receptor (Homo sapiens) (UniProt P11473). Description: qHTS assay to identify small molecule agonists of the vitamin D receptor (VDR) signaling pathway (AID 743222; calls by dose curve; also: potency is read from the fitted curve at half-maximal effect). The method in brief:
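Tox21 cell reporter format: VDR-bla line, 16 h compound exposure in 5% CO2 at 37C, then fluorescence intensity after 2 h with LiveBLAzer B/G FRET substrate.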

Test [4] shares this target. Description: qHTS assay to identify small molecule antagonists of the vitamin D receptor (VDR) signaling pathway (AID 743223; active = well fitted inhibition curve with a large enough effect in the signal ratio in the repeat runs, not every such curve was filed as active; the % refers to the signal ratio). The method in brief: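 Antagonist mode: compound added to VDR-bla cells alongside agonist 1alpha,25-dihydroxyvitamin D3 (3 nM final), incubation 16 h at 37C. Read-out is LiveBLAzer FRET fluorescence, 2 h at room temperature.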
Test [5] in a line: qHTS assay to identify small molecule agonists of the vitamin D receptor (VDR) signaling pathway - cell viability counter screen (AID 743224). Also: nearly all actives have a fitted effect of over 50% in size. Also: potency is read from the fitted curve at half-maximal effect. The method in brief:
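CellTiter-Glo viability readout on VDR-bla cells, measured after 16 h of compound treatment at 37C in the same wells.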

Test [6] is described as follows: qHTS assay to identify small molecule agonists of the NFkB signaling pathway - cell viability counter screen (AID 1159515; calls by dose curve; also: nearly all actives have a fitted effect of over 55% in size; also: potency is read from the fitted curve at half-maximal effect). The method in brief:
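Tox21 library compounds were tested for cytotoxicity against NFkB-bla ME-180 cells during a 5 hr exposure at 37 C. CellTiter-Glo luminescence served as the viability read-out.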

A short description of test [7]: qHTS assay to identify small molecule agonists of the endoplasmic reticulum stress response signaling pathway - cell viability counter screen (AID 1159517; calls by dose curve; also: nearly all actives have a fitted effect of over 50% in size; also: potency is read from the fitted curve at half-maximal effect). An outline of the steps:
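After overnight attachment, ESRE-bla HeLa cells were treated with Tox21 library compounds for 5 hr. CellTiter-Glo luminescence, read 30 min post-addition at room temperature, reported viability.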

Test [8] in a line: qHTS assay to identify small molecule antagonists of the retinoid-related orphan receptor gamma (ROR-gamma) signaling pathway - cell viability counter screen (AID 1159520). Also: nearly all actives have a fitted effect of over 50% in size. Also: potency is read from the fitted curve at half-maximal effect. The method in brief:
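Cytotoxicity was read from cellular ATP (CellTiter-Glo luminescence) after 16 hr at 37 C with 1 uM doxycycline induction. The inducer was added 2 hr after compound transfer to Tet-on ROR gamma CHO cells.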

Test [9] has as its target Nuclear receptor ROR-gamma (Homo sapiens) (UniProt P51449). As to the kind of experiment: qHTS assay to identify small molecule antagonists of the retinoid-related orphan receptor gamma (ROR-gamma) signaling pathway (AID 1159521; also: nearly all actives have a fitted effect of over 50% in size; also: potency is read from the fitted curve at half-maximal effect). An outline of the steps: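 Antagonist read-out: drop in luminescence (ONE-Glo) from an RORE-LUC reporter in CHO cells with doxycycline-inducible ROR-gamma; 2 hr compound pretreatment, 1 uM doxycycline, 16 hr incubation at 37 C.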

Test [10] is described as follows: qHTS assay to identify small molecule agonists of the AP-1 signaling pathway - cell viability counter screen (AID 1159525; calls by dose curve; also: nearly all actives have a fitted effect of over 55% in size; also: potency is read from the fitted curve at half-maximal effect). An outline of the steps:
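Intracellular ATP by Cell Titer Glo luminescence (30 min, RT) in the same ME-180 AP-1-bla wells after the 5 h compound exposure at 37 °C. Normalised to tetra n-octyl ammonium bromide and DMSO controls.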

Test [11] is described as follows: qHTS assay to identify small molecule agonists of the RXR signaling pathway - cell viability counter screen (AID 1159529). Also: nearly all actives have a fitted effect of over 50% in size. Also: potency is read from the fitted curve at half-maximal effect. The method in brief:
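CellTiter-Glo luminescence gave viability in the wells also read for beta-lactamase. Cells (RXR-alpha-UAS-bla HEK 293T, 2% charcoal-stripped FBS medium) had 5 hr plating, then 16 hr compound exposure at 37 C; tetraoctyl ammonium bromide served as positive control.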

Test [12] addresses Peroxisome proliferator-activated receptor delta (Homo sapiens) (UniProt Q03181). Description: qHTS assay to identify small molecule agonists of the peroxisome proliferator-activated receptor delta (PPARd) signaling pathway (AID 743212; calls by dose curve;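 also: HEK293H cells with PPARd UAS beta-lactamase reporter GeneBLAzer system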). An outline of the steps:
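Steps: seed PPARd-bla HEK293H cells; incubate 5 h, 37 C, 5% CO2; add compounds in DMSO; incubate, 37 C; add LiveBLAzer B/G FRET substrate; hold 2 h at room temperature; measure fluorescence.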

The target is the same in test [13]. Description: qHTS assay to identify small molecule antagonists of the peroxisome proliferator-activated receptor delta (PPARd) signaling pathway (AID 743215; active = well fitted inhibition curve with a large enough effect in the signal ratio in the repeat runs, not every such curve was filed as active; the % refers to the signal ratio;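 also: cells stimulated with agonist L165041 at 300 nM final during compound exposure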; also: potency is read from the fitted curve at half-maximal effect). The method in brief: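 Here, a reporter line (HEK293H, beta-lactamase under a UAS) measures PPARd signaling. Compounds are tested against agonist L165041 at 300 nM final concentration over 17 h at 37 C, with fluorescence read after substrate.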

The target in test [14] is Bile acid receptor (Homo sapiens) (UniProt Q96RI1). As to the kind of experiment: qHTS assay to identify small molecule agonists of the farnesoid-X-receptor (FXR) signaling pathway (AID 743220; active = well fitted activation curve with a large enough effect in the signal ratio in the repeat runs, not every such curve was filed as active; the % refers to the signal ratio). An outline of the steps:
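FXR-UAS-bla HEK 293T cells carrying a UAS-driven beta-lactamase reporter were plated for 5 h at 37C/5% CO2, then exposed to DMSO-dissolved Tox21 10K compounds for 16 h at 37C. A LiveBLAzer B/G FRET substrate was loaded for 2 h at room temperature before fluorescence reading.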

Test [15] is described as follows: qHTS assay to identify small molecule antagonists of the farnesoid-X-receptor (FXR) signaling pathway - cell viability counter screen (AID 743221; active = well fitted cell-killing curve with a large enough effect in the repeat runs, not every such curve was filed as active; also: nearly all actives have a fitted effect of over 50% in size; also: potency is read from the fitted curve at half-maximal effect). The method in brief:
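Cytotoxicity counter screen run in the FXR-bla reporter wells: HEK 293T cells exposed to compound with 50 uM (final) chenodeoxycholic acid for 16 h, 37 C, then viability measured by CellTiter-Glo luminescence after 30 min, room temperature.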

A short description of test [16]: qHTS assay to identify small molecule antagonists of the vitamin D receptor (VDR) signaling pathway - cell viability counter screen (AID 743225). Also: nearly all actives have a fitted effect of over 50% in size. Also: potency is read from the fitted curve at half-maximal effect. The method in brief: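 Cytotoxicity counter screen read by CellTiter-Glo luminescence (30 min, room temperature) in the same wells as the VDR-bla antagonist readout. HEK 293T VDR-UAS-bla cells had 16 h at 37C with compound and 3 nM (final) 1-alpha,25-dihydroxyvitamin D3, then 2 h with FRET substrate.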

The nature of test [17]: qHTS assay to identify small molecule agonists of the AP-1 signaling pathway (AID 1159526; calls by dose curve).
Test [18] addresses Bile acid receptor (Homo sapiens) (UniProt Q96RI1). Description: qHTS assay to identify small molecule antagonists of the farnesoid-X-receptor (FXR) signaling pathway (AID 743217; active = well fitted inhibition curve with a large enough effect in the signal ratio in the repeat runs, not every such curve was filed as active; the % refers to the signal ratio). An outline of the steps:
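Test compounds are pin-transferred onto FXR-bla HEK 293T cells, then chenodeoxycholic acid is added at 50 uM final. After 16 h at 37 °C, LiveBLAzer B/G substrate is applied for 2 h at room temperature and fluorescence read.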

Results filed as inconclusive are left out. The source made the active and inactive calls. Unless noted, calls follow the shape of the dose curve; as a rule, active = well fitted curve in the direction sought with a large enough effect in the repeat runs; inconclusive = weak or mixed curves; inactive = no such curve, though single readings can be large; an effect the other way counts as inactive or inconclusive.

Chain of Bile acid receptor (Homo sapiens) (Q96RI1 whole entry, looked up): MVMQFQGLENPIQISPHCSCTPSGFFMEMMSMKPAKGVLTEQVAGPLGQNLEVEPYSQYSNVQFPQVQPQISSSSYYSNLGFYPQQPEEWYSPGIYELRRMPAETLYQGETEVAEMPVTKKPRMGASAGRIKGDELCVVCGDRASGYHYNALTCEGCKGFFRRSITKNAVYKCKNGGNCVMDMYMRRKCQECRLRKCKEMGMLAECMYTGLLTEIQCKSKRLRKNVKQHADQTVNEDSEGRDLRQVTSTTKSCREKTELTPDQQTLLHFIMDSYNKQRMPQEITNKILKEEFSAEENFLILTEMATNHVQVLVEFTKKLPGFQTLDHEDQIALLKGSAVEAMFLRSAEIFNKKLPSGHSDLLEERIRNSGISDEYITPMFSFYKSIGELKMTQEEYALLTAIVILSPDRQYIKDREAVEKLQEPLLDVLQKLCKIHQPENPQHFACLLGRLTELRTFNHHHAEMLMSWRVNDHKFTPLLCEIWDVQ
Chain of Vitamin D3 receptor (Homo sapiens) (P11473 whole entry, looked up): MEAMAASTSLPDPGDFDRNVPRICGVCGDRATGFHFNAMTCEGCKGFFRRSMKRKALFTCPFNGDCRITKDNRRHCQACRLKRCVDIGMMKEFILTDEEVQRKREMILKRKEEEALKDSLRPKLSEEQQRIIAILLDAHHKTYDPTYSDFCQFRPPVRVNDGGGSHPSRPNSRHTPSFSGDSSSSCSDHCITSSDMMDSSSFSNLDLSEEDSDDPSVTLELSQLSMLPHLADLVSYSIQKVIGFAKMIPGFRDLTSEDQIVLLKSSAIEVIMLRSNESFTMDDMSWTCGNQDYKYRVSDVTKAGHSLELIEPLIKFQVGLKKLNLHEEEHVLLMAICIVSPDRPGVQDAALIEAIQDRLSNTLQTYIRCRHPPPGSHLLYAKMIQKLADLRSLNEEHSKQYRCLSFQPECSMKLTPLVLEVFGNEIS
Chain of Peroxisome proliferator-activated receptor delta (Homo sapiens) (Q03181 whole entry, looked up): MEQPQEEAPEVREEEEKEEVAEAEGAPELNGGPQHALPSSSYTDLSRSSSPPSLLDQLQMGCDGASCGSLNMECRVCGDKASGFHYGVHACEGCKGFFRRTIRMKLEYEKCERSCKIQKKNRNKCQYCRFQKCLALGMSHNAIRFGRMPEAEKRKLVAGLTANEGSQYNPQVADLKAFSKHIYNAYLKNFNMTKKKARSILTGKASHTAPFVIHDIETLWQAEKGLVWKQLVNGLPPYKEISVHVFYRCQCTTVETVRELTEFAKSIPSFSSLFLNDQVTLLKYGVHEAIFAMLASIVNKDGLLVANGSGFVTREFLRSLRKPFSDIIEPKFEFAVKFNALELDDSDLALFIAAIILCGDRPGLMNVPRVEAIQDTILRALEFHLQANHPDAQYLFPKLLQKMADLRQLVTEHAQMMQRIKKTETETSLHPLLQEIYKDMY

On to `Cc1cccc2c1cc1ccc3cccc4ccc2c1c34`, for which the Potency entry in test [1], in [2], in test [4], in test [5], in test [6] and in [7] was “inactive” each time. Besides, the Potency result in test [8], in [9], in test [10] and in [11] was “inactive” each time. For the same molecule, in test [3], the Potency was 3.16 µM (active).
Consider `CC(C)(C)C(=O)OCOC(=O)C1N2C(=O)CC2S(=O)(=O)C1(C)C` (stereo unspecified), for which the Potency entry in test [12], in [1], in test [14], in [15], in test [5] and in test [6] was “inactive” in each case. Further, the Potency entry in test [7], in [8], in [9] and in test [10] was “inactive” in each case. Moreover, the Potency in test [13] is 2.11 µM (active).
Turning to `O=C(OCC1CO1)C1CCCCC1C(=O)OCC1CO1` (stereo unspecified), the Potency entry in test [1], in test [2], in test [15], in [3], in test [5] and in test [16] was “inactive” throughout. The Potency result in test [6], in test [7], in test [8], in test [9], in test [17] and in test [11] was “inactive” throughout.
`OCCN1CCN(CC/C=C2/c3ccccc3Sc3ccc(C(F)(F)F)cc32)CC1`: the Potency in [1] is 23.7 µM (active); in [15], 23.7 µM (active); in [16] it was 23.9 µM (active); in test [6], 26.8 µM (active); in test [7], 23.9 µM (active); in test [8], 29.8 µM (active). Further, the Potency in [9] is 26.6 µM (active); in test [10], 23.9 µM (active); in test [11], 19 µM (active). Moreover, in test [14], the Potency entry was “inactive”.
As to `[O-][n+]1ccccc1SSc1cccc[n+]1[O-]`, the Potency entry in test [12] was “inactive”. Also, the Potency in test [1] is 0.206 µM (active); in test [2] it was 0.326 µM (active); in test [15], 0.206 µM (active); in test [5], 0.164 µM (active); in test [6] it was 0.233 µM (active); in [7], 4.14 µM (active). In addition, the results for the Potency in test [8], in [9] and in test [11] were 0.103 µM (active), 0.058 µM (active) and 0.165 µM (active), respectively.
Turning to `COCCCC/C(=N\OCCN)c1ccc(C(F)(F)F)cc1`, the Potency entry in [12], in test [1], in [13], in test [18], in test [14] and in test [3] was “inactive” each time. The Potency result in test [5], in test [16], in test [6], in test [7], in [8] and in [9] was “inactive” throughout. Moreover, the Potency result in test [10] is “inactive”.
In the case of `C[C@]12CCC(=O)C=C1CC[C@@H]1[C@@H]2[C@@H](O)C[C@@]2(C)[C@H]1CC[C@]2(O)C(=O)COC(=O)CCC(=O)O`, the Potency result in [1], in test [18], in test [14], in [15], in test [3] and in test [5] was “inactive” in each case. Also, the Potency result in [16], in test [6], in [7], in [8], in [10] and in test [17] was “inactive” in each case.
Regarding `O=C(Oc1ccccc1)c1ccccc1C(=O)Oc1ccccc1`, the Potency entry in test [12], in test [13], in test [2], in test [15], in [5] and in [16] was “inactive” in each case. For the same molecule, the Potency entry in test [6], in test [7], in test [8], in test [10], in test [17] and in [11] was “inactive” in each case.
